According to PubChem BioAssay (NCATS):
Records with an inconclusive call do not appear. Activity calls are given as the source filed them. Unless noted, the call rests on the fitted dose curve; in most records, active means well fitted curve in the direction sought with a large enough effect; inconclusive means small, poorly fitted or top-dose-only effect, or another doubt; inactive means no such curve, though single readings can be large; an effect the other way counts as inactive or inconclusive.

Columns and labels:
[1] = molecular target: Cytochrome P450 1A2 (Homo sapiens) (UniProt P05177); experiment: p450-cyp1a2 (AID 410; calls by dose curve;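 further: -100% = full effect of reference inhibitor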)
In short: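 Luminescent readout of luciferin formed from Luciferin-ME by human CYP1A2; data normalized against complete inhibition by 57 uM furafylline. Enzyme 20nM, substrate 100uM at Km, 100mM KPO4 buffer, 60 min reaction at room temperature.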

[2] = molecular target: 3',5'-cyclic-AMP phosphodiesterase 4B (Homo sapiens) (UniProt Q07343); experiment: qHTS Assay for Inhibitors of PDE-IV (AID 607; active means well fitted activation curve with a large enough effect in the main read-out, with a control signal flat, not every such curve was filed as active; further: % of control where 0% means no effect)
In short: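 Cell-based read-out of cAMP via a modified cyclic nucleotide-gated channel and membrane potential dye (535/590 nm) in HEK293 cells expressing PDE4 endogenously. Compounds tested up to 22.9 uM final; 100 uM RO 20-1724 reference.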

[3] = molecular target: Guanine nucleotide-binding protein G(i) subunit alpha-1 (Homo sapiens) (UniProt P63096); experiment: qHTS Assay for Inhibitors of RGS12 GoLoco Motif Activity (Green Fluorophore) (AID 879);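 further: 0% = labeled peptide with Gαi1 and full inhibition = labeled peptide alone without protein; negative values mean loss of peptide binding seen as reduced polarization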
In short: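 Fluorescence polarization assay: 50 nM Gαi1 with 10 nM FITC-labeled RGS12 GoLoco peptide in 10 mM Tris pH 7.5, 150 mM NaCl, 0.1 mM GDP, 0.05% NP40, 10 min at room temperature with compound.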

[4] = molecular target: Cytochrome P450 2C9 (Homo sapiens) (UniProt P11712); experiment: qHTS Assay for Inhibitors and Substrates of Cytochrome P450 2C9 (AID 883); further: potency means the concentration at half of the fitted maximal effect; nearly all actives have a fitted effect of over 60% in size
In short: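 Signal: luciferase luminescence reporting luciferin produced by CYP2C9. Conditions: 10nM enzyme, Luciferin-H 100uM at KM, 25mM KPO4, 37C, 60 min NADPH-driven reaction. Reference: 57uM sulphaphenazole as 100% inhibition.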

[5] = qHTS for differential inhibitors of proliferation of Plasmodium falciparum line 7G8 (AID 1815);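 further: potency means the concentration at half of the fitted maximal effect; parasite growth measured after three days of incubation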
[6] = qHTS for differential inhibitors of proliferation of Plasmodium falciparum line HB3 (AID 1886); conditions: Potency: Plasmodium falciparum HB3 proliferation inhibition;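 further: parasites grown with compound for 72 h before SYBR Green readout; plate controls were vehicle for no effect and reference inhibitor for full effect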
[7] = molecular target: ATP-dependent DNA helicase Q1 (Homo sapiens) (UniProt P46063); experiment: qHTS Validation Assay for Inhibitors of RecQ-Like Dna Helicase 1 (RECQ1) (AID 2353);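 further: plate controls were DMSO vehicle for no effect and enzyme-free control for full effect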
In short: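 50 nM RECQ1T1 preincubated 15 min with compound in Tris pH 8.0 buffer with MgCl2, DTT, Tween-20 and 2.5 ug/ml poly(dI-dC); started with 200 nM TAMRA/BHQ-2 forked duplex and 2 mM ATP. Unwinding read as fluorescence (525/598 nm), two reads 2 h apart.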

[8] = molecular target: Transient receptor potential cation channel subfamily V member 1 (Homo sapiens) (UniProt Q8NER1); experiment: HTS Assay for Compounds that Act as Enhancers of the Vanilloid Receptor 1 (AID 488979); further: 0% is about no effect
In short: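 TRPV1 cells loaded with Fluo-8 calcium dye; compound added and Ca2+ signal (ex 480/em 520 nm) followed 3 min, then capsaicin at EC20 added and read 2 more min to detect enhancement.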

[9] = molecular target: Thyrotropin receptor (Homo sapiens) (UniProt P16473); experiment: qHTS Assay for Antagonists of the Thyroid Stimulating Hormone Receptor (AID 488980); further: series mostly up to about 58 µM; 0% is about no effect
In short: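 Inhibition of TSH-stimulated cAMP accumulation was quantified by homogeneous time-resolved FRET in TSHR-transfected HEK293 cells. Agonist: TSH, 4 nM final (EC80).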

[10] = molecular target: Thyrotropin-releasing hormone receptor (Homo sapiens) (UniProt P34981); experiment: qHTS for Small Molecule Agonists and Allosteric Enhancers of Human TRH Receptor: Validation Screen for Agonists (AID 493127;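 active means calcium activation more than 3 SD above the typical response in the agonist read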;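 further: intracellular calcium rise by fluo-8 fluorescence before TRH EC20 addition; 0% is about no effect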); conditions: TRH receptor agonist cell assay; at 2 µM; stronger effect = higher value
In short: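 Cells 2000/well, 10% FCS, 18 h 33.5C/5% CO2 → fluo-8 Ca dye, RT 30 min–1.5 h → FDSS baseline 10 × 1 s → compound added → 230 cycles (1 s/cycle) agonist mode. TRH controls.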

[11] = molecular target: Androgen receptor (Homo sapiens) (UniProt P10275); experiment: qHTS assay for small molecule agonists of androgen receptor signaling (AID 588515; active means well fitted curve in the direction sought with a large enough effect in the signal ratio, with a control signal flat; the % refers to the signal ratio; further: on the % scale 0 is the no-effect control and ±100 the full control effect); conditions: AR-UAS-bla HEK293, beta-lactamase ratio, agonist 16 h; stronger effect = higher value
In short: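 EC50 and efficacy came from Hill fits of titrations (up to 92 uM) normalized to 30 nM R1881 as 100% and DMSO as 0%. Compound exposure was 16 h at 37 C on AR-UAS-bla HEK293 cells, with a 405/460/530 nm CCF4 fluorescence read.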

[12] = molecular target: Thyroid hormone receptor beta (Homo sapiens) (UniProt P10828); experiment: qHTS assay for small molecule agonists of thyroid hormone receptor beta signaling (AID 588545; calls by dose curve)
In short: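 HEK 293 TR-UAS-bla; agonist mode; 18 hrs, 37 C; CCF4, ex 405/em 460 and 530 nm; norm. T3 10 nM = 100%, DMSO = 0%; Hill fit → EC50, efficacy.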

[13] = qHTS assay for small molecule activators of the nuclear factor-kappa B (NF-kB) signaling pathway (AID 651749; active means well fitted activation curve with a large enough effect in the signal ratio; the % refers to the signal ratio; further: series mostly up to about 77 µM; % of control where 0% means no effect); conditions: NF-kB-bla ME-180 cells, beta-lactamase FRET ratio, 16 h; stronger effect = higher value
In short: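 NF-kB-bla ME-180 cells carrying a beta-lactamase reporter under an NF-kB response element, 2,000 cells/well, exposed to compound for 16 hr at 37C; FRET-based beta-lactamase fluorescence read-out of pathway activation.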

[14] = qHTS assay for environmental chemicals that activate the Aryl hydrocarbon Receptor (AhR) signaling pathway (AID 651777); conditions: 1A2-DRE human hepatoma cells, luciferase, 24 h; activation: stronger effect = higher value; further: % of control where 0% means no effect; nearly all actives have a fitted effect of over 15% in size
In short: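 Measured luciferase activity, read 30 min after One-Glo addition at room temperature, from human hepatoma cells bearing a dioxin response element–CYP1A2 promoter reporter and exposed to compound for 24 hr at 37 C.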

[15] = qHTS assay for small molecule agonists of the antioxidant response element (ARE) signaling pathway measured by Nrf2-dependant transcriptional activity (AID 720636; active means well fitted curve in the direction sought with a large enough effect in the repeat runs; an effect the other way counts as inactive or inconclusive;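 further: HepG2 cells with an ARE-driven luciferase reporter; % of control where 0% means no effect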)
In short: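 In HepG2 cells engineered with an Nrf2-responsive luciferase gene, ARE induction was quantified as luminescence after 16 hr compound treatment at 37 C.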

[16] = qHTS assay for small molecule agonists of the antioxidant response element (ARE) signaling pathway measured by Nrf2-dependant transcriptional activity - cell viability counter screen (AID 720653; active means well fitted curve in the direction sought with a large enough effect in the repeat runs; an effect the other way counts as inactive or inconclusive; further: on the % scale 0 is the no-effect control and ±100 the full control effect); conditions: ARE-bla HepG2 viability, CellTiter-Glo ATP luminescence, 16 h; stronger effect = lower value
In short: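 ARE-bla HepG2 cells treated with compounds for 16 h at 37C; this counter screen measures viability as intracellular ATP by CellTiter-Glo luminescence after 30 min at room temperature.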

[17] = qHTS assay for cell viability of HEK293 cells (AID 743288); conditions: ATP luminescence (CellTiter-Glo), 18 h, stronger effect = lower value; further: on the % scale 0 is the no-effect control and ±100 the full control effect; nearly all actives have a fitted effect of over 50% in size
In short: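 Luminescent ATP quantitation served as the viability read-out. Cells (parental HEK293, 2,000/well) received compounds after at least 5 h at 37 C and were exposed for 18 h before a 30 min room-temperature reagent step.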

[18] = qHTS assay for cell viability of the p53RE-bla HCT-116 cell line (AID 743292); further: potency means the concentration at half of the fitted maximal effect; nearly all actives have a fitted effect of over 55% in size
In short: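 Intracellular ATP of p53RE-bla HCT-116 cells measured by luciferase luminescence following 16 h compound incubation at 37 C; DMSO-only wells served as vehicle controls.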

[19] = Primary qHTS for small molecule stabilizers of the endoplasmic reticulum resident proteome: Secreted ER Calcium Modulated Protein (SERCaMP) assay (AID 1508630); further: on the % scale 0 is the no-effect control and ±100 the full control effect
In short: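 GLuc-SERCaMP-expressing SH-SY5Y cells, pretreated 16 h with compound, are challenged with thapsigargin to empty ER calcium stores; after 4 h, coelenterazine is added directly to the medium and luminescence is imaged.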

[20] = molecular target: Nuclear receptor subfamily 1 group I member 2 (Rattus norvegicus) (UniProt Q9R1A7); experiment: qHTS assay for small molecule activators of the rat pregnane X receptor (rPXR) signaling pathway (AID 651751; call rule not given here; further: 0% is about no effect); conditions: rPXR reporter cells, luciferase (One-Glo), 24 h
Sequence of Nuclear receptor subfamily 1 group I member 2 (Rattus norvegicus) (Q9R1A7 whole entry, looked up): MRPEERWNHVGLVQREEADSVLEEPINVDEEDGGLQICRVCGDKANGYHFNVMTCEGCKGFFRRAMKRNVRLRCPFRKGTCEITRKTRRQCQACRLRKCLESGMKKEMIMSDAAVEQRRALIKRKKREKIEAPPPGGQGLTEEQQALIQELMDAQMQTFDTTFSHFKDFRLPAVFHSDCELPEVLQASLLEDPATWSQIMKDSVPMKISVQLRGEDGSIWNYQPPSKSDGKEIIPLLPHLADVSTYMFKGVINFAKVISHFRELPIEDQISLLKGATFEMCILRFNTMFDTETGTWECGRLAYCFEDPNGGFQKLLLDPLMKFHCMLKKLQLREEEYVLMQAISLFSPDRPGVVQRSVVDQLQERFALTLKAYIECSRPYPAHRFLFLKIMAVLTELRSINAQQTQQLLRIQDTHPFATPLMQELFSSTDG

Sequence of Cytochrome P450 1A2 (Homo sapiens) (P05177 whole entry, looked up): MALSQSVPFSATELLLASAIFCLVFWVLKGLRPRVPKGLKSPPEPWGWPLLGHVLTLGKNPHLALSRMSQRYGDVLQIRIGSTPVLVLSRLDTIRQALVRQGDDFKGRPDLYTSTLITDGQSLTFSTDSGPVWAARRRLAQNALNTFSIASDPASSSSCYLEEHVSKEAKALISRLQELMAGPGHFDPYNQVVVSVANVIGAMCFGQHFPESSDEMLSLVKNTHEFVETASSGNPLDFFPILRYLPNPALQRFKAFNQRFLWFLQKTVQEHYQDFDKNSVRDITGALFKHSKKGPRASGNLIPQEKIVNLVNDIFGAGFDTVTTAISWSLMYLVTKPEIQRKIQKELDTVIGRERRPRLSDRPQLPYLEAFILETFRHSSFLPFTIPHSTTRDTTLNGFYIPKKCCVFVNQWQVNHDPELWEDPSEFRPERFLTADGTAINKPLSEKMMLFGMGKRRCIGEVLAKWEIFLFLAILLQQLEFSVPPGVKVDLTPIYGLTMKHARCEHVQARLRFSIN
Sequence of Thyroid hormone receptor beta (Homo sapiens) (P10828 whole entry, looked up): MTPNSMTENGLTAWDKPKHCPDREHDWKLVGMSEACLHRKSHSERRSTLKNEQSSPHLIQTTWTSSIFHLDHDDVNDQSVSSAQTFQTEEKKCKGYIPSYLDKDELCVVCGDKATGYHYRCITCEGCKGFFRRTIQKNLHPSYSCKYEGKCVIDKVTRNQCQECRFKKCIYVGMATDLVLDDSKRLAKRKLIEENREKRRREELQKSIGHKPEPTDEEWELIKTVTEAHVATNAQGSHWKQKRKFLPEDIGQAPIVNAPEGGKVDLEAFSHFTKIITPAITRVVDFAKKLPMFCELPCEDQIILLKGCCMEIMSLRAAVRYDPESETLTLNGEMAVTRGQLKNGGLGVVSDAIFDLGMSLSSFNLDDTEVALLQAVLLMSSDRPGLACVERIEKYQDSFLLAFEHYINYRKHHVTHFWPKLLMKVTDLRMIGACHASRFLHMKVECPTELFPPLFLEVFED
Sequence of Androgen receptor (Homo sapiens) (P10275 whole entry, looked up): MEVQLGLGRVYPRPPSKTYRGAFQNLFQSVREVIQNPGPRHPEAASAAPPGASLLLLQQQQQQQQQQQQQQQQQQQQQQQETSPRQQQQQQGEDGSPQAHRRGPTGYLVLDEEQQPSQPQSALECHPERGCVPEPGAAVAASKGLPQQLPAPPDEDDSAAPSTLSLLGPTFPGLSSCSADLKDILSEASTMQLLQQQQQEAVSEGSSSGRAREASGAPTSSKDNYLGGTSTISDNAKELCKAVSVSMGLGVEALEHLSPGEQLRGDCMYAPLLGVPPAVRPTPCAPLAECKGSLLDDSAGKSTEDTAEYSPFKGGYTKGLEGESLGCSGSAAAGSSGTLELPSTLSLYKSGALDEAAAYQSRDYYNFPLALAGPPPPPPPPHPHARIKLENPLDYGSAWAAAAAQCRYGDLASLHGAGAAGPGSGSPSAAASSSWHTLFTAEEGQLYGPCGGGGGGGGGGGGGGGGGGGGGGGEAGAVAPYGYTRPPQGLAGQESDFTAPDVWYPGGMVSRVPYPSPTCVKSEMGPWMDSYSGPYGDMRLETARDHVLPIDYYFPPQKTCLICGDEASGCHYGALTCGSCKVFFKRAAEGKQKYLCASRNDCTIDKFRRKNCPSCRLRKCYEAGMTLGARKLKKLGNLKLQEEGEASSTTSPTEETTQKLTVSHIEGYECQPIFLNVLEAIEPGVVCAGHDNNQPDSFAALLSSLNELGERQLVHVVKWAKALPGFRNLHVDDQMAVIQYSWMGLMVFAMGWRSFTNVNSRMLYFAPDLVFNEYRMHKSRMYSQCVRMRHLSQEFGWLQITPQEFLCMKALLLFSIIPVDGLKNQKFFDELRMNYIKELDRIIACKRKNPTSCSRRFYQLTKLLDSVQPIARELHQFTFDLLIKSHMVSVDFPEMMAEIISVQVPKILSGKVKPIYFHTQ
Sequence of Guanine nucleotide-binding protein G(i) subunit alpha-1 (Homo sapiens) (P63096 whole entry, looked up): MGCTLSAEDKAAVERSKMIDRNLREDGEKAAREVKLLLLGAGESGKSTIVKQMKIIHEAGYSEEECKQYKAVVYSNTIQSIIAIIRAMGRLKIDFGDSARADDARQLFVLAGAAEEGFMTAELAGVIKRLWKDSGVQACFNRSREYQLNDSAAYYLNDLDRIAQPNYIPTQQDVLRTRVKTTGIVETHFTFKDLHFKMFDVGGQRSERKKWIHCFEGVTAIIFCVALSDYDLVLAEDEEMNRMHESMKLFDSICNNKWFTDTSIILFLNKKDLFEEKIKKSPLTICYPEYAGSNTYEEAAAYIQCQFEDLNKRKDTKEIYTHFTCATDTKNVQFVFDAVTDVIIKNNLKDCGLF
Sequence of 3',5'-cyclic-AMP phosphodiesterase 4B (Homo sapiens) (Q07343 whole entry, looked up): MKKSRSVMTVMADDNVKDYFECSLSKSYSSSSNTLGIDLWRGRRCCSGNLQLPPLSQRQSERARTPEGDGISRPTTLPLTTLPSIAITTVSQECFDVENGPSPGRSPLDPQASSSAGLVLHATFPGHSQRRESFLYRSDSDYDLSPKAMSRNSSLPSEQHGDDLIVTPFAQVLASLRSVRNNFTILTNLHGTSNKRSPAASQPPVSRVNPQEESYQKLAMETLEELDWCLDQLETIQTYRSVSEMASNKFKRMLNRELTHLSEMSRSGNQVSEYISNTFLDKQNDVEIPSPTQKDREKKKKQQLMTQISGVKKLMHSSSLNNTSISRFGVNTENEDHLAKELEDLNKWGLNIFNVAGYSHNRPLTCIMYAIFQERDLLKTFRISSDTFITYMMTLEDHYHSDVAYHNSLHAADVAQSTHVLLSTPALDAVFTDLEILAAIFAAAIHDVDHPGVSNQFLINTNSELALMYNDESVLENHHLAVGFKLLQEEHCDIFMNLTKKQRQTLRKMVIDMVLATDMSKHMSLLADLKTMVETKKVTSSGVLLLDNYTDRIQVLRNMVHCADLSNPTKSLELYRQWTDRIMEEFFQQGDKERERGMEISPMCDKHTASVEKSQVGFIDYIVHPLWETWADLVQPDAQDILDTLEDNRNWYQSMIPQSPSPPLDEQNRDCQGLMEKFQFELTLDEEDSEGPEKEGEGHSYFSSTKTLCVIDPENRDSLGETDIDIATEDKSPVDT
Sequence of ATP-dependent DNA helicase Q1 (Homo sapiens) (P46063 whole entry, looked up): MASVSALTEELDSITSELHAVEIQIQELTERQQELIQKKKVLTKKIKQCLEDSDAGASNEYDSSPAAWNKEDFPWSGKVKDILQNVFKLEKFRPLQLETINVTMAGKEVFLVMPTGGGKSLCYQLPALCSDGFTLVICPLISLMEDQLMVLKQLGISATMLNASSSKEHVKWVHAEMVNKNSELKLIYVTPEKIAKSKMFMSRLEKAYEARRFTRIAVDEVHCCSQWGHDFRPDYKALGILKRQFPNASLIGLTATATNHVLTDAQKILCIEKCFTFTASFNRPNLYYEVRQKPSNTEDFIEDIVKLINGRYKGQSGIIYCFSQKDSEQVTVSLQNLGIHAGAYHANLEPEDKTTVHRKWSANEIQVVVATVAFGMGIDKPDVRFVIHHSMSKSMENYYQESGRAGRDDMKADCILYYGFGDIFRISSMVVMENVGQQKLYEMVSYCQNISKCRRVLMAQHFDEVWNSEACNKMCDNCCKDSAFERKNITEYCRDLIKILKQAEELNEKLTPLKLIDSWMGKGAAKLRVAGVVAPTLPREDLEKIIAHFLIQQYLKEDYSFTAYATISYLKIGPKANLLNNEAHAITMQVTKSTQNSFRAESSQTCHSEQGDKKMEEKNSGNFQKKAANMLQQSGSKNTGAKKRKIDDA
Sequence of Thyrotropin-releasing hormone receptor (Homo sapiens) (P34981 whole entry, looked up): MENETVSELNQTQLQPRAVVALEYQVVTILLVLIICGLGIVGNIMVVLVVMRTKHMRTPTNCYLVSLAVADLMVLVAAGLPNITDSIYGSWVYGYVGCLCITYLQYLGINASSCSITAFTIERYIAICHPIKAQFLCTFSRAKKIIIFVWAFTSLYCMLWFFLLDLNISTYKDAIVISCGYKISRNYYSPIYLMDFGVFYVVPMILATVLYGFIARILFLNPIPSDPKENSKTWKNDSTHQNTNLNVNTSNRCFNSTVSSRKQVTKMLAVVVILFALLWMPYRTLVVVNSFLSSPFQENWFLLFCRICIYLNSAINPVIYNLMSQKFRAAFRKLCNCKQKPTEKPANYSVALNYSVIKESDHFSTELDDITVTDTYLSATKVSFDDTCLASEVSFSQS
Sequence of Cytochrome P450 2C9 (Homo sapiens) (P11712 whole entry, looked up): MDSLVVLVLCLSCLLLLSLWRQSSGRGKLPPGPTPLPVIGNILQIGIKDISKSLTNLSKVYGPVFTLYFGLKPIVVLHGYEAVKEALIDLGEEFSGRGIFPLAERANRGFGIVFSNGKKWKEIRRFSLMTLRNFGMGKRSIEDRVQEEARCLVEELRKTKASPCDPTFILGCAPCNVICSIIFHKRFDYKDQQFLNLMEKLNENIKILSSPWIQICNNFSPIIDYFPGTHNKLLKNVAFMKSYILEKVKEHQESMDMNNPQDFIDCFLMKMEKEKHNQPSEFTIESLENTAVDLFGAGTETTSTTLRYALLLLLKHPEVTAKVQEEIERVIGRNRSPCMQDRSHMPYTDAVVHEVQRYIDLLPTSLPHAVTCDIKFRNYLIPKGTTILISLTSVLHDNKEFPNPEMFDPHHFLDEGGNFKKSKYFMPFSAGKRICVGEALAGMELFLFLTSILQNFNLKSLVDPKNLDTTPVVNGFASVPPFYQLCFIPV

CN(CCOc1ccc(C[C@H](Nc2ccccc2C(=O)c2ccccc2)C(=O)O)cc1)c1ccccn1
active: Potency [4] 10 µM | Potency [5] 8.91 µM | Potency [18] 50.1 µM
inactive: Potency [1] | Potency [2] | outcome [3] | Potency [6] | Potency [7] | outcome [8] | outcome [9] | activation [10] 2.06% | activation [11] -13.2% | outcome [12] | activation [13] 1.83% | activation [14] 3.94% | outcome [15] | max response [16] 2.06% | max response [17] -5.97% | Potency [19] | max response [20] 1.12%
